This passage reports potency estimated from few doses results from publication PMC11062922 (Nature Chemical Biology, 2023).

Like-named read-outs stand apart in the source and are kept apart here.

Parameters in all cases: species or system human, MV4-11 + K-562 + COLO205 + SK-N-BE2 + OVCAR-8
In one assay the test system is ACVR2B. The following applies: read-out: apparent Kd, n = 1.
A further assay concerns BCR. The note with it: read-out: apparent Kd, compound concentrations: 100 nM and 1000 nM (sheet 'Samples'), n = 1.
The test system of the next assay is EPHA1. The note with it: read-out: apparent Kd, compound concentrations: 100 nM and 1000 nM (sheet 'Samples'), n = 1.
A further assay relates to GAK. The note with it: read-out: apparent Kd, compound concentrations: 100 nM and 1000 nM (sheet 'Samples'), n = 1.
For a further assay, the system named is PTK6. The following applies: read-out: apparent Kd, n = 1.
The subject of a further assay is RET. The following applies: read-out: apparent Kd, compound concentrations: 100 nM and 1000 nM (sheet 'Samples'), n = 1.
For the next assay, the system named is RIPK2. The note with it: read-out: apparent Kd, compound concentrations: 100 nM and 1000 nM (sheet 'Samples'), n = 1.
A further assay deals with RIPK3. The note with it: read-out: apparent Kd, compound concentrations: 100 nM and 1000 nM (sheet 'Samples'), n = 1.
The subject of another assay is SIK2. The following applies: read-out: apparent Kd, compound concentrations: 100 nM and 1000 nM (sheet 'Samples'), n = 1.
A further assay relates to JAK2. The note with it: read-out: apparent Kd; compound concentrations: 100 nM and 1000 nM (sheet 'Samples'), CATDS: 0.147380455866959; n = 1.
The next assay relates to BMPR1A. The following applies: read-out: apparent Kd; compound concentrations:100 nM and 1000 nM (sheet 'Samples'); n = 1.
The subject of another assay is CDK6. The note with it: read-out: apparent Kd; compound concentrations:100 nM and 1000 nM (sheet 'Samples'); n = 1.
The test system of the next assay is MAP2K2. The note with it: read-out: apparent Kd; compound concentrations:100 nM and 1000 nM (sheet 'Samples'); n = 1.
A further assay deals with MAP2K5. The note with it: read-out: apparent Kd; compound concentrations:100 nM and 1000 nM (sheet 'Samples'); n = 1.
For a further assay, the system named is NNT. The note with it: read-out: apparent Kd; compound concentrations:100 nM and 1000 nM (sheet 'Samples'); n = 1.
The next assay deals with NQO1. The following applies: read-out: apparent Kd; compound concentrations:100 nM and 1000 nM (sheet 'Samples'); n = 1.
In the next assay the test system is PDGFRB. The note with it: read-out: apparent Kd; compound concentrations:100 nM and 1000 nM (sheet 'Samples'); n = 1.
A further assay relates to PRKCI. The note with it: read-out: apparent Kd; compound concentrations:100 nM and 1000 nM (sheet 'Samples'); n = 1.
The next assay deals with PRKCZ. The note with it: read-out: apparent Kd; compound concentrations:100 nM and 1000 nM (sheet 'Samples'); n = 1.
In another assay the test system is RIOK2. The note with it: read-out: apparent Kd; compound concentrations:100 nM and 1000 nM (sheet 'Samples'); n = 1.
In the next assay the test system is TESK2. The note with it: read-out: apparent Kd; compound concentrations:100 nM and 1000 nM (sheet 'Samples'); n = 1.
The next assay relates to TP53RK. The note with it: read-out: apparent Kd; compound concentrations:100 nM and 1000 nM (sheet 'Samples'); n = 1.
For the next assay, the system named is MAP3K1. The following applies: read-out: apparent Kd; compound concentrations:100 nM and 1000 nM (sheet 'Samples'); n = 1.
For a further assay, the system named is SLK. The following applies: read-out: apparent Kd; compound concentrations:100 nM and 1000 nM (sheet 'Samples'); n = 1.
Another assay relates to STK10. The following applies: read-out: apparent Kd; compound concentrations:100 nM and 1000 nM (sheet 'Samples'); n = 1.
Setting [1] is: compound concentrations:100 nM and 1000 nM (sheet 'Samples').

For `Fc1cc(Cl)ccc1Nc1ccnc2cc(-c3ccc(CN4CCCCC4)o3)ccc12` [GW560116X], the potency estimated from few doses is 1080 nM in the assay on ACVR2B (compound concentrations: 100 nM and 1000 nM (sheet 'Samples'), CATDS: 8.5008478980750105E-2); 359 nM in the assay on BCR (CATDS: 0.13309110379765501); 670 nM in the assay with EPHA1 (CATDS: 0.10065713248800801); 646 nM with GAK (CATDS: 0.10209993083840201); 710 nM with PTK6 (compound concentrations: 100 nM and 1000 nM (sheet 'Samples'), CATDS: 9.8392012299874307E-2); 577 nM in the assay on RET (CATDS: 0.106923709019676). For the same molecule, the potency estimated from few doses with RIPK2 (CATDS: 0.37039480382744999) was 69.3 nM; in the assay with RIPK3 (CATDS: 7.5580251546270003E-2), 1650 nM; with SIK2 (CATDS: 0.152739498183388) it was 276 nM.
As to `Fc1cc(Cl)ccc1Nc1ccnc2cc(-c3ccc(CN4CCSCC4)o3)ccc12` [GW560106X], the potency estimated from few doses in the assay with ACVR2B (compound concentrations: 100 nM and 1000 nM (sheet 'Samples'), CATDS: 8.8140626462379107E-2) is 1650 nM; in the assay with BCR (CATDS: 0.117591173693898), 830 nM; in the assay on EPHA1 (CATDS: 0.1160485900451) it was 853 nM; with GAK (CATDS: 9.8647992016736893E-2), 1220 nM; in the assay on JAK2, 547 nM; with RET (CATDS: 0.12743524996908201) it was 710 nM. Further, the potency estimated from few doses in the assay on RIPK2 (CATDS: 0.19291932694362501) is 357 nM; in the assay with RIPK3 (CATDS: 8.1688105237549893E-2), 2080 nM; in the assay on SIK2 (CATDS: 9.6722651513250199E-2), 1290 nM.
For the molecule `Cc1cc(O)cc(C)c1/C=C/c1cncc(C(N)=O)c1` [GW435821X_KCGS], the potency estimated from few doses was 26.5 nM with ACVR2B (setting [1]); 1200 nM in the assay with BMPR1A; 120 nM in the assay on CDK6; 179 nM in the assay on MAP2K2; 2600 nM with MAP2K5; 2010 nM in the assay with NNT. Further, the potency estimated from few doses was 1150 nM in the assay with NQO1; 1570 nM in the assay on PDGFRB; 2300 nM in the assay with PRKCI; 1470 nM with PRKCZ; 1460 nM in the assay with PTK6 (setting [1]); 2280 nM in the assay on RIOK2. In addition, the potency estimated from few doses in the assay on TESK2 was 1250 nM; in the assay with TP53RK, 1440 nM.
Take `C[C@@H](Oc1cc(-n2cnc3cc(-c4ccnc(N5CCN(C)CC5)c4)ccc32)sc1C(N)=O)c1ccccc1Cl` [GSK641502A]: the potency estimated from few doses in the assay on ACVR2B (setting [1]) was 732 nM; in the assay on MAP3K1, 603 nM; with SLK it was 1940 nM; with STK10 it was 1120 nM.
